Experimental data from PubChem BioAssay (Tox21).
Values joined by “and” are separate entries in the source; they are usually repeats but may differ in a detail not shown here. Identical values can stand only once. Inconclusive results are not listed. A call without a number means that no potency is given here. Some structures have more than one record in an assay (separate samples or runs), and their calls can disagree. Active and inactive are the calls of the source. Unless noted, calls follow the shape of the dose curve; as a rule, active = well fitted curve in the direction sought with a large enough effect in the repeat runs; inconclusive = weak or mixed curves; inactive = no such curve, though single readings can be large; an effect the other way counts as inactive or inconclusive.

Key:
[1] = target: Acetylcholinesterase (Homo sapiens) (UniProt P22303); assay: Acetylcholinesterase (AChE) small molecule antagonists: enzyme-based qHTS assay (AID 1347397; calls by dose curve; also: nearly all actives have a fitted effect of over 55% in size); settings: Potency: AChE enzyme activity inhibition; outcome: AChE enzyme activity inhibition
Acetylcholinesterase (Homo sapiens), sequence (P22303 whole entry, looked up): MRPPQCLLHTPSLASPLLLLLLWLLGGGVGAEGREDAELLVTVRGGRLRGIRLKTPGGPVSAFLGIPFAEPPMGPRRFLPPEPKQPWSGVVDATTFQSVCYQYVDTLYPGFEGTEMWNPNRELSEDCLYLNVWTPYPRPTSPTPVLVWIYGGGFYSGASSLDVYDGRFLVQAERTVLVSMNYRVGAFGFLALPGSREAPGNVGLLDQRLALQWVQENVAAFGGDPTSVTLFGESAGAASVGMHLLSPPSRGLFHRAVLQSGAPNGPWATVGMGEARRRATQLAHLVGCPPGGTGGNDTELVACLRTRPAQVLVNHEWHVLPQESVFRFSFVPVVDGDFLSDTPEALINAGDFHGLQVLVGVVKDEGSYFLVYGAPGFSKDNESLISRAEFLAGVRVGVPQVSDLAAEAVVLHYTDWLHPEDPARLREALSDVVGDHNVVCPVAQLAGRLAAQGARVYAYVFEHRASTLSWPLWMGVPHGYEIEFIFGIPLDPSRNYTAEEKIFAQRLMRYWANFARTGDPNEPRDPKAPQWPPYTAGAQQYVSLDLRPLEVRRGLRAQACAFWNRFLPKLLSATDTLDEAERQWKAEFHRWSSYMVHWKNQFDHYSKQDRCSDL
Summary of the method: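 Recombinant human AChE (50 mU/mL) preincubated with compound 30 min at room temperature; acetylthiocholine plus DTNB then added, and thiocholine formation read colorimetrically after 10 min at room temperature. DMSO served as vehicle control.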

[2] = target: Acetylcholinesterase (Homo sapiens) (UniProt P22303); assay: Acetylcholinesterase (AChE) small molecule antagonists: fluorescence cell-based qHTS assay (AID 1347398; calls by dose curve; also: nearly all actives have a fitted effect of over 50% in size); settings: Potency: AChE activity; outcome: AChE activity
Summary of the method: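 SH-SY5Y cells (2000/well), attached overnight, incubated with compound 30 min at 37 C. Acetylthiocholine plus Thiolite Green then added for 40 min at room temperature. Thiocholine fluorescence (Ex/Em 490/520 nm) reports cellular AChE activity.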

[3] = target: Acetylcholinesterase (Homo sapiens) (UniProt P22303); assay: Acetylcholinesterase (AChE) small molecule antagonists: enzyme-based qHTS assay with human liver microsomes (AID 1347399; calls by dose curve; also: nearly all actives have a fitted effect of over 60% in size); settings: Potency: qHTS inhibition; outcome: qHTS inhibition
Summary of the method: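 Recombinant human AChE (50 mU/mL in the enzyme mix) and human liver microsomes (0.25 mg/mL final) were preincubated with compound and NADPH (0.25 mg/mL final) for 30 min at 37 C. Acetylthiocholine/DTNB was then added; thiocholine was read colorimetrically after 10 min at room temperature.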

[4] = target: Cytochrome P450 2C19 (Homo sapiens) (UniProt P33261); assay: Cytochrome P450 Family 2 Subfamily C Member 19 (CYP2C19) small molecule antagonists: luciferase reporter qHTS assay (AID 1671197); also: nearly all actives have a fitted effect of over 65% in size
Cytochrome P450 2C19 (Homo sapiens), sequence (P33261 whole entry, looked up): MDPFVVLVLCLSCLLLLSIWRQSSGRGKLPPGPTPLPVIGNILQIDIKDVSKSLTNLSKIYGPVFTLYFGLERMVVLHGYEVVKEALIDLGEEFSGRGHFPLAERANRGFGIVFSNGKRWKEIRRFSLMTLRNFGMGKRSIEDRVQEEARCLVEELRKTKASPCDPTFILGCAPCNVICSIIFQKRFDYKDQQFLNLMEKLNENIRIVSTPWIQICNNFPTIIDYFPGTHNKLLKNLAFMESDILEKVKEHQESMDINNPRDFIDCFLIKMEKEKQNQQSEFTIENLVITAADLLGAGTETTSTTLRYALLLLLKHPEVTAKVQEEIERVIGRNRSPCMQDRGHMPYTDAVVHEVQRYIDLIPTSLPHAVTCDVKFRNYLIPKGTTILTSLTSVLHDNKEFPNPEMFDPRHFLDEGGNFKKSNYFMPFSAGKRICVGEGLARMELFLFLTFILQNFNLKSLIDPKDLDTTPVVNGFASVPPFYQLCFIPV
Summary of the method: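 Luminescent readout of CYP2C19 activity: luciferin product detected 20 min after adding detection reagent. Before that, compound and enzyme-substrate mix preincubated 10 min at room temperature; NADPH-regenerating system started a 1 h, 37C reaction. Ketoconazole as positive control.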

[5] = target: Cytochrome P450 2C9 (Homo sapiens) (UniProt P11712); assay: Cytochrome P450 Family 2 Subfamily C Member 9 (CYP2C9) small molecule antagonists: luciferase reporter qHTS assay (AID 1671198); also: nearly all actives have a fitted effect of over 50% in size
Cytochrome P450 2C9 (Homo sapiens), sequence (P11712 whole entry, looked up): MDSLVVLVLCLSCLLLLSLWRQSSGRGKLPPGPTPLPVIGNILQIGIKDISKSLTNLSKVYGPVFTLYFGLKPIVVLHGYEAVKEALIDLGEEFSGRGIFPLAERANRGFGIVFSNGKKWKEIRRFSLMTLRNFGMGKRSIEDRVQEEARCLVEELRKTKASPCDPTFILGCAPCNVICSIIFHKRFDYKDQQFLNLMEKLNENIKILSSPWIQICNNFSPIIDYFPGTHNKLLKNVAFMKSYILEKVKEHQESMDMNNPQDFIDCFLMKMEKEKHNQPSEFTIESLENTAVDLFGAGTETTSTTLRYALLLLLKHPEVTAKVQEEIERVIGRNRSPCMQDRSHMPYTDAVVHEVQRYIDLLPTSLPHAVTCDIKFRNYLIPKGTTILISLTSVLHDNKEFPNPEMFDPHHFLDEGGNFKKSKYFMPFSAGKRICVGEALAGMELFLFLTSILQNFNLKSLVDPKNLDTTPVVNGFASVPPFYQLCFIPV
Summary of the method: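 P450-Glo proluciferin substrate with CYP2C9 enzyme; 10 min RT preincubation, then NADPH regeneration 1 h at 37C; luciferin detection reagent 20 min RT, luminescence in relative luminescence units.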

[6] = target: Cytochrome P450 1A2 (Homo sapiens) (UniProt P05177); assay: Cytochrome P450 Family 1 Subfamily A Member 2 (CYP1A2) small molecule antagonists: luciferase reporter qHTS assay (AID 1671199); also: nearly all actives have a fitted effect of over 50% in size
Cytochrome P450 1A2 (Homo sapiens), sequence (P05177 whole entry, looked up): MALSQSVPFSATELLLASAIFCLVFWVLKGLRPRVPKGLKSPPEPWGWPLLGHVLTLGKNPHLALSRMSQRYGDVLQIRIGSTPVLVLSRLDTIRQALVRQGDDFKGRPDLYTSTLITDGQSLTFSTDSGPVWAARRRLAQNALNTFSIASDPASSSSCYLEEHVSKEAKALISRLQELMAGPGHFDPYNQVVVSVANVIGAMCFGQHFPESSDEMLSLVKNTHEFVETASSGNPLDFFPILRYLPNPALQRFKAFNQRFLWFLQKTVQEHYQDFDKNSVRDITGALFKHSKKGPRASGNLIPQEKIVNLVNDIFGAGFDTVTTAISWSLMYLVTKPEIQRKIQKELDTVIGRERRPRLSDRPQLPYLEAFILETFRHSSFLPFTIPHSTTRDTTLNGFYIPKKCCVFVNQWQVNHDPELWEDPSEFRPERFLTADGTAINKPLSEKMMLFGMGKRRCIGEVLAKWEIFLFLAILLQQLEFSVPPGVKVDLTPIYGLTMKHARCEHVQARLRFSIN
Summary of the method: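 Signal from luciferin formed by CYP1A2 from a proluciferin substrate is read as luminescence, expressed in relative luminescence units. Compounds sit with enzyme 10 min, NADPH-driven reaction runs 1 h, all at room temperature.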

[7] = target: Voltage-gated inwardly rectifying potassium channel KCNH2 (Homo sapiens) (UniProt Q12809); assay: Human Ether-a-go-go-Related Gene (hERG) channel small molecule antagonists: fluorescence cell-based qHTS assay (AID 1671200); also: nearly all actives have a fitted effect of over 50% in size
Voltage-gated inwardly rectifying potassium channel KCNH2 (Homo sapiens), sequence (Q12809 whole entry, looked up): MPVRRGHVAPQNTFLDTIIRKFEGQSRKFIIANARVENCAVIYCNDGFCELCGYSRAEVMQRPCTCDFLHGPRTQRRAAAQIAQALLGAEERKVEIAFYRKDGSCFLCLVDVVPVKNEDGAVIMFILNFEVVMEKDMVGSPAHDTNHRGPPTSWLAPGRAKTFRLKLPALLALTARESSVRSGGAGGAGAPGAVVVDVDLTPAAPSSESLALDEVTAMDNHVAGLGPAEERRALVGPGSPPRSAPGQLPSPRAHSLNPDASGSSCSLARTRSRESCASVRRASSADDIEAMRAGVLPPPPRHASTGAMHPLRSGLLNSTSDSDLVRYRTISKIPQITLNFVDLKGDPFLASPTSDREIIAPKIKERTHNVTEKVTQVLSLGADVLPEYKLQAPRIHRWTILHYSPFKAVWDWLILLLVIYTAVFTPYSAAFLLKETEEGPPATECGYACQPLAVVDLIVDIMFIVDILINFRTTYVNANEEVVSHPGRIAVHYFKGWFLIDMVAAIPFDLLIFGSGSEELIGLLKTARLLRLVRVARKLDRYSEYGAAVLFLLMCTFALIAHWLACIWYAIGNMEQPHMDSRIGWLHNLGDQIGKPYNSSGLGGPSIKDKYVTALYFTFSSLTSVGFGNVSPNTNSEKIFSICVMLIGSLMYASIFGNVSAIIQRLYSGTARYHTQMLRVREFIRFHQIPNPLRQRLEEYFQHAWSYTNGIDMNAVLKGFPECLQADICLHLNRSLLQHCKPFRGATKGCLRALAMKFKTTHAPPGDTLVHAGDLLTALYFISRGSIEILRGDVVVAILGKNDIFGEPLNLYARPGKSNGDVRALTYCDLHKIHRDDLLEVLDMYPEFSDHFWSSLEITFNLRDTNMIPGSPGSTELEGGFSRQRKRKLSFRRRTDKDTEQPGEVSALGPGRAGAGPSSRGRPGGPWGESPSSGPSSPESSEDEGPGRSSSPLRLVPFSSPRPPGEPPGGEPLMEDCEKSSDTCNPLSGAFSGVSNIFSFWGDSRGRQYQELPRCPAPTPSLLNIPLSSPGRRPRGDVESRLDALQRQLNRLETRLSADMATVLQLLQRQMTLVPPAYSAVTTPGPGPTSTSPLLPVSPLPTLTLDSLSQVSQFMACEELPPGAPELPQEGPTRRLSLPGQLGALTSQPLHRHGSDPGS
Summary of the method: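 Cell line hERG-U2OS; dye FluxOR II, 1 h RT dark; Tl+ stimulus; ex 480/em 540 nm, read each second for 2 min.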

[8] = target: Cytochrome P450 2D6 (Homo sapiens) (UniProt P10635); assay: Cytochrome P450 Family 2 Subfamily D Member 6 (CYP2D6) small molecule antagonists: luciferase reporter qHTS assay (AID 1671196); also: nearly all actives have a fitted effect of over 50% in size
Cytochrome P450 2D6 (Homo sapiens), sequence (P10635 whole entry, looked up): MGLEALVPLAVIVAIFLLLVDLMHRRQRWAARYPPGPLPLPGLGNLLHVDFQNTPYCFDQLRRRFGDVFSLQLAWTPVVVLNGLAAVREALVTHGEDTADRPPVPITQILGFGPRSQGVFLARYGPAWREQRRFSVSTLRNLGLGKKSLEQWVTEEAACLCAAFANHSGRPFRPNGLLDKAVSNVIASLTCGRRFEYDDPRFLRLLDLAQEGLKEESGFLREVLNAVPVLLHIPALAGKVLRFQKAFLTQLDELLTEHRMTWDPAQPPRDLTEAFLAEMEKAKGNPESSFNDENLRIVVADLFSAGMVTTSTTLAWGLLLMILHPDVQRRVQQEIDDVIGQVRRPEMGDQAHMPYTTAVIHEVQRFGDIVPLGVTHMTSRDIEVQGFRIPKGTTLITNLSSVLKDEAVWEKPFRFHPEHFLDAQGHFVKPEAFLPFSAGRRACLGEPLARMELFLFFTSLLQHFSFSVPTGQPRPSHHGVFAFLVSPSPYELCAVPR
Summary of the method: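 Inhibition of CYP2D6 was gauged by loss of luminescence, since light produced tracks the luciferin generated from a proluciferin substrate. A 10 min room-temperature preincubation preceded 1 h NADPH-supported turnover.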

[9] = target: Cytochrome P450 3A4 (Homo sapiens) (UniProt P08684); assay: Cytochrome P450 Family 3 Subfamily A Member 4 (CYP3A4) small molecule antagonists: luciferase reporter qHTS assay (AID 1671201); also: nearly all actives have a fitted effect of over 50% in size
Cytochrome P450 3A4 (Homo sapiens), sequence (P08684 whole entry, looked up): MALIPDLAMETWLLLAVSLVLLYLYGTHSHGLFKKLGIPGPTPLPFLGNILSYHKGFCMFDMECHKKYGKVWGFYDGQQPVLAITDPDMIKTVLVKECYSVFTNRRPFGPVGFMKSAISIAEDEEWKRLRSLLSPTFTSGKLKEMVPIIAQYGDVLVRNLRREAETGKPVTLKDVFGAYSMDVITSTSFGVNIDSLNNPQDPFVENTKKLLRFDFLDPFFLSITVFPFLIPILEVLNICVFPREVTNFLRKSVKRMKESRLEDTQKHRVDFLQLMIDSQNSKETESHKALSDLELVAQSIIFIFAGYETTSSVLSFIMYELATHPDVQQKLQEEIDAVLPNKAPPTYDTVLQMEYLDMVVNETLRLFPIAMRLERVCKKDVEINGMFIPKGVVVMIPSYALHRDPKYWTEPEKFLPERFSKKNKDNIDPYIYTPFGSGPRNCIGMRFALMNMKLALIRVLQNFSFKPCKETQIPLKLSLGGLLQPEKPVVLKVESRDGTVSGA
Summary of the method: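 Room-temperature assay throughout: 10 min compound–enzyme/substrate preincubation, 1 h reaction after NADPH regeneration solution, 20 min detection. Luciferin formed from proluciferin substrate is quantified by luminescence.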
Potency is read from the fitted curve at half-maximal effect.

Row | SMILES | Potency [1] | Potency [2] | Potency [3] | Potency [4] | Potency [5] | Potency [6] | Potency [7] | Potency [8] | Potency [9]
1 | Nc1ccccc1C(=O)OCCc1ccccc1 | inactive | inactive | inactive | 5.66 µM (active) and 8.94 µM (active) | 31.8 µM (active) and 35.6 µM (active) | 7.13 µM (active) and 7.1 µM (active) | inactive | – | –
2 | C=C(Cl)Cl | inactive | inactive | inactive | 75.6 µM (active) | – | – | inactive | inactive | inactive
3 | O=C([O-])c1ccccn1.O=C([O-])c1ccccn1.O=C([O-])c1ccccn1.[Cr+3] | inactive | inactive | inactive | – | – | 79.9 µM (active) | inactive | 79.9 µM (active) | –
4 | CCCCCCCCCCCCN(C)C | inactive | inactive | inactive | – | inactive | 35.6 µM (active) | inactive | inactive | inactive
5 | O=C(Cl)OCCOCCOC(=O)Cl | inactive | inactive | inactive | – | – | – | inactive | 79.6 µM (active) | inactive
6 | COc1ccc2c(c1OC)C(=O)O[C@H]2[C@@H]1c2cc3c(cc2CCN1C)OCO3 | inactive | inactive | inactive | 3.89 µM (active) | 5.49 µM (active) | inactive | – | – | –
7 | CN[C@@H](C)[C@H](O)c1ccccc1 | inactive | inactive | inactive | inactive | inactive | inactive | inactive | – | inactive
8 | O=C(NC(=O)c1cc(F)c(F)cc1Cl)Nc1cc(F)ccc1N1CCC(C(=O)O)CC1 | inactive | inactive | inactive | inactive | – | inactive | inactive | inactive | inactive
9 | CCCC[P+](CC)(CCCC)CCCC (tested in a mixture with another compound) | inactive | inactive | inactive | – | inactive | inactive | 24.7 µM (active) | 0.0716 µM (active) | inactive
10 | Cc1cnc(C2=NC(C)(C(C)C)C(=O)N2)c(C(=O)O)c1 (stereo not given) | inactive | inactive | inactive | – | inactive | inactive | inactive | inactive | inactive
11 | CN(C)N | inactive | inactive | inactive | – | inactive | 35.6 µM (active) | inactive | inactive | inactive
12 | CC(=O)OC(c1ccccc1)C(Cl)(Cl)Cl (stereo not given) | inactive | inactive | inactive | inactive | – | inactive | – | inactive | inactive
13 | Nc1cc(Cl)cc(C(=O)O)c1Cl | inactive | inactive | inactive | inactive | – | – | inactive | 39.6 µM (active) and inactive | inactive
14 | CCCN(CCC)c1c([N+](=O)[O-])cc(C(C)C)cc1[N+](=O)[O-] | inactive | inactive | inactive | 8.75 µM (active) and 5.03 µM (active) | 27.7 µM (active) and 31.7 µM (active) | 27.7 µM (active) and 35.6 µM (active) | inactive | – | –
15 | C=CC(=O)OCC | inactive | inactive | inactive | inactive | inactive | inactive | inactive | – | inactive
16 | O=C1NC(=O)C(=O)C(=O)N1 | inactive | inactive | inactive | inactive | inactive | inactive | inactive | – | inactive
17 | Cc1nc(N(C)C)nc(OC(=O)N(C)C)c1C | 10 µM (active) | 11.2 µM (active) | 63.3 µM (active) | 79.6 µM (active) | – | 22.4 µM (active) | inactive | inactive | inactive
18 | CCSCc1ccccc1OC(=O)NC | 20 µM (active) | 22.4 µM (active) | inactive | inactive | – | 63.3 µM (active) | inactive | inactive | inactive
19 | CCOC(=O)NC(O)C(Cl)(Cl)Cl (stereo not given) | inactive | inactive | inactive | – | inactive | inactive | inactive | inactive | inactive
20 | CCCCOC(=O)CCC(=O)OCCCC | inactive | inactive | inactive | – | – | 20 µM (active) | inactive | inactive | inactive
21 | CC(CC(C(N)=O)(c1ccccc1)c1ccccc1)N(C)C (stereo not given) | inactive | inactive | inactive | inactive | inactive | inactive | inactive | – | inactive
22 | FC(F)OC(F)(F)C(F)Cl (stereo not given) | inactive | inactive | inactive | inactive | inactive | 35.6 µM (active) | inactive | – | inactive
23 | Nc1ccc2c(c1)Cc1ccccc1-2 | inactive | inactive | inactive | 8.88 µM (active) | 15.8 µM (active) | 1.25 µM (active) | inactive | – | 14.1 µM (active)
24 | C[N+](C)(C)CCOC(=O)C(O)(c1ccccc1)c1ccccc1 | inactive | inactive | inactive | inactive | inactive | inactive | inactive | – | inactive
